The campaign covered roughly 5,500 compounds. About 2,000 (36%) were called active. Another 18% or so got no clear call; they are omitted. Cut-off read from the data, not from the text of the source: active = normalized growth mostly below about 0.91 (no sharp cut-off); inconclusive = no clear call, values can overlap the other calls; inactive = mostly above about 0.92. The list shows a part of the results.
Experiment: chemical genetic growth profiling, strain panel (AID 1159580);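 note: tested at 20 µM; growth read once vehicle control cultures reached saturation at 30 °C; 1 = growth at the plate median or of vehicle wells; lower values mean less growth of the strain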
Conditions: growth OD

Measured: normalized growth

Cc1ncc([N+](=O)[O-])n1CCO
inactive: S. cerevisiae deletion strains, locus YJR075W, strain HOC1, hits give low values 1.01 | S. cerevisiae deletion strains, locus YKL009W, strain mrt4, hits give low values 0.969 | S. cerevisiae deletion strains, locus YKL068W, hits give low values 0.99 | S. cerevisiae deletion strains, locus YKL085W, strain MDH1 (second series), hits give low values 0.985 | S. cerevisiae deletion strains, locus YKL085W, strain MDH1, hits give low values 0.985 | S. cerevisiae deletion strains, locus YKL160W, strain elf1, hits give low values 0.955 | S. cerevisiae deletion strains, locus YKL190W, strain CNB1, hits give low values 0.99 | S. cerevisiae deletion strains, locus YKR001C, strain vps1, hits give low values 1 | S. cerevisiae deletion strains, locus YKR026C, strain gcn3, hits give low values 0.984 | S. cerevisiae deletion strains, locus YKR091W, strain srl3, hits give low values 0.962 | S. cerevisiae deletion strains, locus YLL001W, strain dnm1, hits give low values 0.926 | S. cerevisiae deletion strains, locus YLL026W, hits give low values 0.977 | S. cerevisiae deletion strains, locus YLL041C, strain sdh2, hits give low values 0.98 | S. cerevisiae deletion strains, locus YLR027C, strain aat2, hits give low values 0.98 | S. cerevisiae deletion strains, locus YLR039C, strain RIC1, hits give low values 0.972 | S. cerevisiae deletion strains, locus YLR058C, strain SHM2, hits give low values 0.97 | S. cerevisiae deletion strains, locus YLR102C, strain apc9, hits give low values 0.991 | S. cerevisiae deletion strains, locus YLR113W, strain HOG1, hits give low values 1.05 | S. cerevisiae deletion strains, locus YLR221C, strain rsa3, hits give low values 0.941 | S. cerevisiae deletion strains, locus YLR258W, strain gsy2, hits give low values 0.988 | S. cerevisiae deletion strains, locus YLR262C, strain YPT6 (second series), hits give low values 0.964 | S. cerevisiae deletion strains, locus YLR262C, strain YPT6, hits give low values 0.907 | S. cerevisiae deletion strains, locus YLR268W, strain sec22, hits give low values 1.08 | S. cerevisiae deletion strains, locus YLR320W, strain mms22, hits give low values 0.948 | S. cerevisiae deletion strains, locus YLR330W, strain CHS5, hits give low values 0.987 | S. cerevisiae deletion strains, locus YLR342W, strain FKS1 (second series), hits give low values 0.982 | S. cerevisiae deletion strains, locus YLR342W, strain FKS1, hits give low values 0.978 | S. cerevisiae deletion strains, locus YLR357W, strain rsc2, hits give low values 0.973 | S. cerevisiae deletion strains, locus YLR370C, strain arc18, hits give low values 0.972 | S. cerevisiae deletion strains, locus YLR371W, strain rom2, hits give low values 0.975 | S. cerevisiae deletion strains, locus YLR384C, strain iki3, hits give low values 0.982 | S. cerevisiae deletion strains, locus YLR418C, strain cdc73, hits give low values 0.991 | S. cerevisiae deletion strains, locus YML016C, strain PPZ1, hits give low values 0.986 | S. cerevisiae deletion strains, locus YML032C, strain rad52, hits give low values 1.01 | S. cerevisiae deletion strains, locus YML120C, strain ndi1, hits give low values 0.942 | S. cerevisiae deletion strains, locus YML124C, strain tub3, hits give low values 0.984 | S. cerevisiae deletion strains, locus YMR058W, strain fet3, hits give low values 0.983 | S. cerevisiae deletion strains, locus YMR078C, strain ctf18, hits give low values 0.976 | S. cerevisiae deletion strains, locus YMR125W, strain sto1, hits give low values 0.958 | S. cerevisiae deletion strains, locus YMR129W, hits give low values 0.98 | S. cerevisiae deletion strains, locus YMR205C, strain PFK2, hits give low values 0.936 | S. cerevisiae deletion strains, locus YMR223W, strain ubp8, hits give low values 0.952 | S. cerevisiae deletion strains, locus YMR231W, strain pep5, hits give low values 0.986 | S. cerevisiae deletion strains, locus YMR263W, strain SAP30, hits give low values 0.995 | S. cerevisiae deletion strains, locus YMR307W, strain GAS1, hits give low values 0.976 | S. cerevisiae deletion strains, locus YNL067W, strain RPL9B, hits give low values 0.994 | S. cerevisiae deletion strains, locus YNL071W, strain lat1, hits give low values 0.978 | S. cerevisiae deletion strains, locus YNL128W, strain TEP1, hits give low values 0.951 | S. cerevisiae deletion strains, locus YNL153C, strain GIM3, hits give low values 1.01 | S. cerevisiae deletion strains, locus YNL183C, strain NPR1, hits give low values 1.03 | S. cerevisiae deletion strains, locus YNL209W, strain ssb2, hits give low values 0.974 | S. cerevisiae deletion strains, locus YNL233W, strain BNI4, hits give low values 1.02 | S. cerevisiae deletion strains, locus YNL248C, strain rpa49, hits give low values 0.981 | S. cerevisiae deletion strains, locus YNL250W, strain rad50, hits give low values 0.975 | S. cerevisiae deletion strains, locus YNL271C, strain bni1, hits give low values 0.989 | S. cerevisiae deletion strains, locus YNL298W, strain CLA4, hits give low values 0.992 | S. cerevisiae deletion strains, locus YNL307C, strain MCK1, hits give low values 0.989 | S. cerevisiae deletion strains, locus YNL322C, strain KRE1 (second series), hits give low values 0.974 | S. cerevisiae deletion strains, locus YNL322C, strain KRE1, hits give low values 0.986 | S. cerevisiae deletion strains, locus YNR049C, strain mso1, hits give low values 0.96 | S. cerevisiae deletion strains, locus YNR052C, strain pop2, hits give low values 0.989 | S. cerevisiae deletion strains, locus YOL006C, strain TOP1, hits give low values 1 | S. cerevisiae deletion strains, locus YOL012C, strain htz1 0.99 | S. cerevisiae deletion strains, locus YOL147C, strain pex11, hits give low values 0.986 | S. cerevisiae deletion strains, locus YOR001W, strain rrp6, hits give low values 1 | S. cerevisiae deletion strains, locus YOR061W, strain CKA2, hits give low values 0.967 | S. cerevisiae deletion strains, locus YOR069W, strain VPS5, hits give low values 0.989 | S. cerevisiae deletion strains, locus YOR070C, strain gyp1, hits give low values 0.987 | S. cerevisiae deletion strains, locus YOR080W, strain dia2, hits give low values 0.977 | S. cerevisiae deletion strains, locus YOR083W, strain WHI5, hits give low values 0.954 | S. cerevisiae deletion strains, locus YOR106W, strain vam3, hits give low values 0.937 | S. cerevisiae deletion strains, locus YOR136W, strain idh2, hits give low values 0.984 | S. cerevisiae deletion strains, locus YOR144C, strain elg1, hits give low values 0.989 | S. cerevisiae deletion strains, locus YOR184W, strain ser1, hits give low values 0.998 | S. cerevisiae deletion strains, locus YOR231W, strain MKK1, hits give low values 1.06 | S. cerevisiae deletion strains, locus YOR265W, strain rbl2, hits give low values 0.985 | S. cerevisiae deletion strains, locus YOR270C, strain vph1, hits give low values 0.958 | S. cerevisiae deletion strains, locus YOR290C, strain snf2, hits give low values 0.91 | S. cerevisiae deletion strains, locus YOR316C, strain cot1, hits give low values 0.992 | S. cerevisiae deletion strains, locus YPL051W, strain arl3, hits give low values 0.978 | S. cerevisiae deletion strains, locus YPL055C, strain LGE1, hits give low values 0.974 | S. cerevisiae deletion strains, locus YPL078C, strain atp4, hits give low values 0.959 | S. cerevisiae deletion strains, locus YPL106C, strain sse1, hits give low values 0.943 | S. cerevisiae deletion strains, locus YPL240C, strain hsp82, hits give low values 0.983 | S. cerevisiae deletion strains, locus YPL241C, strain CIN2, hits give low values 0.982 | S. cerevisiae deletion strains, locus YPL256C, strain CLN2, hits give low values 1.1 | S. cerevisiae deletion strains, locus YPR119W, strain clb2, hits give low values 0.992 | S. cerevisiae deletion strains, locus YPR141C, strain kar3, hits give low values 0.982 | S. cerevisiae deletion strains, locus YPR163C, strain tif3, hits give low values 0.987 | S. cerevisiae deletion strains, locus YPR167C, strain met16, hits give low values 0.998 | S. cerevisiae deletion strains, strain wtn01, hits give low values 1.02 | S. cerevisiae strains, strain wild type, hits give low values 0.98
